Common to all, as to assay: qHTS profiling for inhibitors of Plasmodium falciparum proliferation (AID 504749); also: nearly all actives have a fitted effect of over 60% in size
Common to all, as to settings: P. falciparum in erythrocytes, SYBR Green DNA, 72 h; series mostly up to 28.7 µM
On the technique in general: Quantitative high-throughput screening tests each substance at several concentrations.

One experiment concerns N140. Put shortly:
(§1)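 Parasite proliferation within erythrocytes, 72 h exposure. Endpoint: SYBR Green I fluorescence after overnight lysis at room temperature. Controls: 0.29 uM artemisinin, DMSO.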

The next experiment deals with P93_24. Put shortly: as §1
For the next experiment, the system named is P94_40. Put shortly: as §1
A further experiment concerns PAD. Put shortly:
as §1

For a further experiment, the system named is PC15. Put shortly: as §1
The subject of the next experiment is PC49. Summed up: as §1
The next experiment relates to TAB109. Put shortly:
as §1

For a further experiment, the system named is TAB113. Summed up:
as §1

In another experiment the test system is PC26. Summed up: as §1
For the next experiment, the system named is SC27B. Summed up: as §1

Records with an inconclusive call do not appear. Calls of active or inactive are those of the source. Calls follow the shape of the dose curve; as a rule, active = well fitted inhibition curve with a large enough effect; inconclusive = small, poorly fitted or top-dose-only effect; inactive = flat fitted curve, though single readings scatter.
Potency is read from the fitted curve at half-maximal effect.

Turning to `CCCCC1=NC2(CCCC2)C(=O)N1Cc1ccc(-c2ccccc2-c2nn[nH]n2)cc1`, the Potency result in the experiment with N140, with P93_24, in the experiment on P94_40, with PAD, in the experiment with PC15 and with PC49 was “inactive” each time. For the same compound, the Potency result with TAB109 and in the experiment with TAB113 was “inactive” in each case.

`CC(C)COC(=O)c1ccc(N)cc1`: the Potency entry in the experiment with N140, with P93_24, in the experiment with PAD, with PC15, in the experiment on PC26 and in the experiment with PC49 was “inactive” in each case. Also, the Potency entry in the experiment with SC27B and with TAB113 was “inactive” each time.

For `COc1c(C)c2c(c(O)c1C/C=C(\C)CCC(=O)O)C(=O)OC2`, the Potency in the experiment with N140 is 3.16 µM (active); with P93_24, 2.82 µM (active); in the experiment on P94_40 it was 3.16 µM (active); in the experiment on PAD, 3.16 µM (active); in the experiment with SC27B, 2.24 µM (active); in the experiment on TAB109, 2.82 µM (active). In the experiment on TAB113, the Potency is 3.98 µM (active). Also, the Potency result with PC15 and in the experiment with PC49 was “inactive” throughout.

As to `CCOc1ccc2nc3cc(N)ccc3c(N)c2c1`, the Potency is 10 µM (active) in the experiment with N140; 3.55 µM (active) in the experiment with P93_24; 5.62 µM (active) in the experiment on P94_40; 7.08 µM (active) in the experiment on PAD; 10 µM (active) with PC15; 7.94 µM (active) in the experiment with PC49. Further, the Potency was 7.94 µM (active) in the experiment with SC27B, 3.98 µM (active) in the experiment with TAB109 and 4.47 µM (active) with TAB113.

With `CCCCc1nc(Cl)c(CO)n1Cc1ccc(-c2ccccc2-c2nn[nH]n2)cc1`, the values for the Potency in the experiment with N140 and with P94_40 were 12.6 µM (active) and 10 µM (active), respectively. Besides, the Potency entry in the experiment on PC15 and in the experiment on PC49 was “inactive” throughout.

On to `C#C[C@]1(O)CC[C@H]2[C@@H]3CCc4cc(OC5CCCC5)ccc4[C@H]3CC[C@@]21C`, for which the Potency entry in the experiment with N140, with P93_24, with PAD, with PC15, in the experiment with PC26 and with PC49 was “inactive” each time. The Potency result in the experiment on TAB109 is “inactive”.

For the compound `CC(=O)c1ccc2c(c1)N(CCCN1CCC(CCO)CC1)c1ccccc1S2`, the Potency result in the experiment on N140, with P94_40, in the experiment on PAD, in the experiment with PC15, in the experiment with PC49 and with SC27B was “inactive” each time. The Potency entry in the experiment on TAB109 and in the experiment with TAB113 was “inactive” each time.

As for `O=S1(=O)c2cccc3cccc(c23)N1CCCN1CCN(c2ccc(F)cc2)CC1`, the Potency result in the experiment with N140, in the experiment with P93_24, with PAD, with PC15, in the experiment with PC49 and in the experiment with SC27B was “inactive” each time. Moreover, the Potency entry in the experiment with TAB109 and in the experiment with TAB113 was “inactive” throughout.

For `NC(=O)C(=O)N/N=C/c1ccc([N+](=O)[O-])o1`, the Potency result in the experiment with N140, in the experiment with P93_24, with P94_40, in the experiment with PAD, with PC15 and with PC49 was “inactive” throughout. Further, the Potency entry in the experiment with SC27B, in the experiment on TAB109 and in the experiment on TAB113 was “inactive” in each case.

Turning to `CCN(CC)CCNC(=O)COc1ccc(Cl)cc1`, the Potency was 12.6 µM (active) in the experiment on N140, 11.2 µM (active) in the experiment on P93_24, 11.2 µM (active) in the experiment on PAD and 11.2 µM (active) in the experiment on SC27B. The Potency result in the experiment on PC15 and in the experiment on TAB113 was “inactive” in each case.

Take `CC(=O)Nc1c(I)cc(I)c(C(=O)O)c1I`: the Potency result in the experiment with N140, in the experiment on P94_40, in the experiment on PAD, in the experiment with PC15, in the experiment on PC26 and with PC49 was “inactive” in each case. The Potency result with SC27B, in the experiment with TAB109 and with TAB113 was “inactive” each time.

In the case of `CCCCCCCCCCCCCCNCCO`, the Potency with N140 was 14.1 µM (active). Moreover, the Potency result in the experiment on PC26, in the experiment with PC49, with SC27B, in the experiment on TAB109 and in the experiment on TAB113 was “inactive” in each case.

As to `CN(C)C(=S)SC(=S)N(C)C`, the Potency in the experiment on N140 is 11.2 µM (active); with P93_24, 8.91 µM (active); with P94_40, 11.2 µM (active); in the experiment on PAD, 5.01 µM (active); with TAB113, 11.2 µM (active).

For `CN1CCC(=C2c3ccccc3Sc3ccccc32)CC1`, the Potency is 10 µM (active) in the experiment on N140; 10 µM (active) with P93_24; 10 µM (active) in the experiment on P94_40; 12.6 µM (active) in the experiment on PAD; 11.2 µM (active) in the experiment on SC27B; 11.2 µM (active) in the experiment with TAB109. The Potency with TAB113 is 11.2 µM (active). Further, in the experiment with PC49, the Potency result is “inactive”.

On to `C=CCc1ccc(O)c(OC)c1`, for which the Potency entry in the experiment on N140, with P94_40, in the experiment on PAD, with PC15, in the experiment on PC26 and with PC49 was “inactive” throughout. The Potency entry in the experiment on SC27B, with TAB109 and in the experiment on TAB113 was “inactive” throughout.

As to `CC(=O)N/N=C/c1ccc([N+](=O)[O-])o1`, the Potency in the experiment on N140 is 12.6 µM (active); in the experiment on TAB109, 6.31 µM (active). For the same compound, the Potency entry in the experiment on PC26 and in the experiment with PC49 was “inactive” throughout.

For the compound `CCN(CC)CCOC(=O)C(c1ccccc1)C1CCCCC1` (centres undefined), the Potency entry with N140, in the experiment on P94_40, with PC49, with SC27B and in the experiment with TAB109 was “inactive” in each case.

For the compound `CN(C)CCCOc1nn(Cc2ccccc2)c2ccccc12`, the Potency result in the experiment on N140, in the experiment with P94_40, in the experiment with PAD, in the experiment with PC15, in the experiment with PC49 and with SC27B was “inactive” throughout. The Potency result with TAB109 and with TAB113 was “inactive” each time.

Turning to `CCCCCCCCCCCCCCCCCC(=O)OCC(O)CO` (centres undefined), the Potency result with N140, in the experiment on P94_40, with PAD, in the experiment with PC15, in the experiment on PC26 and with PC49 was “inactive” throughout. Further, the Potency result in the experiment on SC27B, with TAB109 and in the experiment on TAB113 was “inactive” throughout.

The record behind these values is PubChem BioAssay (NCATS).
